Assay results reported in PubChem BioAssay.
Where “and” joins values, the source holds several entries; their conditions need not be identical. Equal entries are not always repeated. Calls of active or inactive are those of the source.

Tests used:
Albumin (Bos taurus) = Albumin (Bos taurus) (UniProt P02769); experiment: bovine serum albumin binders on microarray, profiling panel, artefact control for SMM control protein annotation, biochemical, small-molecule microarray, Alexa647 label, 635/667 nm fluorescence (AID 1118); conditions: BSA-A647 binding, fluorescence 635 nm, higher = more signal;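 note: score merges 667 nm emission intensity and signal-to-noise per printed compound spot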
Albumin (Bos taurus), sequence (P02769 whole entry, looked up): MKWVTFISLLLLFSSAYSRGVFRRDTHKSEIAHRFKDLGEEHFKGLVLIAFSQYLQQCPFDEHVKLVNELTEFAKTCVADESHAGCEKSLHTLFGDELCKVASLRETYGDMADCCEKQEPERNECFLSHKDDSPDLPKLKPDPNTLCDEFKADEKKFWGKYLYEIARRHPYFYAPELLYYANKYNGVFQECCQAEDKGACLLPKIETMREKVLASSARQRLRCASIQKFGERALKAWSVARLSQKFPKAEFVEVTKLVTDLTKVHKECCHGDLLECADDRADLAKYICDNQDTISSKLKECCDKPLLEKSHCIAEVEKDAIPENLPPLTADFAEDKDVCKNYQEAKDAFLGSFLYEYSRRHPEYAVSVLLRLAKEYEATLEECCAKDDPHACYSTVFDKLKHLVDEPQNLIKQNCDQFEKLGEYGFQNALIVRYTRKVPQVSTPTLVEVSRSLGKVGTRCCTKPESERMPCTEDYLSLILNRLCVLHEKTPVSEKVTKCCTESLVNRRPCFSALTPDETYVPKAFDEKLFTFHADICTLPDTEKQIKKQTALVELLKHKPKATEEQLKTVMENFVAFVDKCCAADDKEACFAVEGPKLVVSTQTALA

[1] = small-molecule microarray binders of probe aXIP, primary screen, biochemical, NeuroSMM set, 635/667 nm fluorescence (AID 1119); conditions: higher = more signal, called active from +8 up or from −8 down;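 note: probe is the protein aXip251-270 applied at 1 µg/mL to compound-printed slides; binding of probe to printed compounds measured as 667 nm fluorescence plus signal to noise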
[2] = small-molecule binders of probe aNOTCH3, primary screen, biochemical, small-molecule microarray, 635/667 nm fluorescence (AID 1120); conditions: higher = more signal;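 note: probe is a biotin-tagged antibody raised against NOTCH3 rather than NOTCH3 protein; score merges spot fluorescence near 667 nm with spot signal to noise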
[3] = small-molecule binders of probe aNOTCH2, primary screen, biochemical, small-molecule microarray, 635/667 nm fluorescence (AID 1121); conditions: higher = more signal;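 note: score merges feature fluorescence read at 667 nm with its signal to noise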
[4] = biological target: Carbonic anhydrase 2 (Homo sapiens) (UniProt P00918); experiment: CAII small-molecule binders, profiling panel, biochemical, small-molecule microarray, Alexa647-labelled CAII (AID 1122); conditions: CAII-A647 binding fluorescence, higher = more signal
[5] = COS7 lysate on small-molecule microarray, probe aHis, 635 nm (AID 1123); conditions: COS7 cell lysate, fluorescence, higher = more signal;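 note: z-score combines 667nm fluorescence intensity with signal-to-noise per printed compound spot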
[6] = compound binding in COS7 lysate, probe aLAP1, primary screen, cell lysate, small-molecule microarray (AID 1124); conditions: probe aLAP1, fluorescence, higher = more signal;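 note: lysate comes from COS7 cells expressing LAP1 and is applied at 0.3 µg/mL; score merges spot fluorescence near 667 nm with signal-to-noise over triplicate slides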
Sam68 (KHDRBS1) = experiment: Sam68 small-molecule binders, primary screen, biochemical, small-molecule microarray, 635 nm fluorescence (AID 1125); conditions: small-molecule microarray binding, higher = more signal;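 note: score merges 667 nm channel intensity with signal to noise over triplicate slides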
[7] = system: Chordin-like protein 2 (CHRDL2); experiment: CHRDL2 small-molecule binders, primary screen, biochemical, small-molecule microarray, 635 nm fluorescence (AID 1126); conditions: small-molecule microarray binding, fluorescence 635 nm; higher = more signal;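 note: printed compound slides probed with Chrdl2 protein at 4 µg/mL for 1 h at 4 C; score merges 667 nm emission intensity with signal to noise over three replicate slides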
[8] = biological target: Concanavalin-A (Canavalia ensiformis) (UniProt P02866); experiment: ConA small-molecule binders, primary screen, artefact control for SMM control protein annotation, biochemical, small-molecule microarray, Alexa647 label, 635 nm (AID 1127); conditions: ConA-A647 binding fluorescence, higher = more signal;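 note: z combines 667 nm emission intensity with signal-to-noise across three replicate slides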
Concanavalin-A (Canavalia ensiformis), sequence (P02866 whole entry, looked up): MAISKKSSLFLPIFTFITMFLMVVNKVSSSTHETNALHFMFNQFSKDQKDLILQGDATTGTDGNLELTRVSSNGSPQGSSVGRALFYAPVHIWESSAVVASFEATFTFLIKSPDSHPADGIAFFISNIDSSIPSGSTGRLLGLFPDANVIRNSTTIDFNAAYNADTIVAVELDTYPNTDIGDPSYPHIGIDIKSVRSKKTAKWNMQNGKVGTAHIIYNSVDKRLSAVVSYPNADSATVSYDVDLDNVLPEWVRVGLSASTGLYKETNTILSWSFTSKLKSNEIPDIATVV

CC(CO)N1C(=O)[C@@H]2C3C(=O)OCCC=C[C@H]3OC23C=CCN(Cn2nnc4ccccc42)C(=O)[C@@H]13 (stereo not given in full)
composite z-score (Albumin (Bos taurus)): -0.169 and 0.923 | composite Z-score [1]: 0.318 (inactive) and 0.418 (inactive) | composite z-score [2]: -0.374 and -0.15 | composite z-score [3]: -0.14 and -0.0191 | composite z-score [4]: 0.939 and 0.856 | composite z-score [5]: 0.342 and -0.478 | composite z-score [6]: 0.102 and 0.397 | composite z-score (Sam68 (KHDRBS1)): -0.821 and -0.291 | composite z-score [7]: -2.19 and 0.0479 | composite z-score [8]: -0.221 and -0.0699

C[N+](C)(C)CCCCNC(=O)[C@H]1C[C@H]2C(=O)N[C@@H](CCCC[N+](C)(C)C)C(=O)N2[C@H]1c1cccc(OCCO)c1
composite z-score (Albumin (Bos taurus)): -0.741 and -0.3 | composite Z-score [1]: 2.4 (inactive) and 1.3 (inactive) | composite z-score [2]: 0.0533 and 0.245 | composite z-score [3]: -0.0974 and -0.131 | composite z-score [4]: 0.851 and 0.463 | composite z-score [5]: 1.38 and 1.49 | composite z-score [6]: 0.848 and 0.953 | composite z-score (Sam68 (KHDRBS1)): 0.25 and 1.32 | composite z-score [7]: 1.17 and 1.53 | composite z-score [8]: 0.744 and 1.05

C[C@@H](ON=C1[C@H]2CCn3c(=O)n(-c4ccccc4)c(=O)n3[C@H]2[C@H](O)[C@@H]2O[C@H]12)c1cn([C@H](CO)Cc2ccccc2)nn1
composite z-score (Albumin (Bos taurus)): 0.0073 | composite Z-score [1]: 0.116 (inactive) | composite z-score [2]: -0.216 | composite z-score [3]: -0.17 | composite z-score [4]: -0.0324 | composite z-score [5]: 0.392 | composite z-score [6]: 0.012 | composite z-score (Sam68 (KHDRBS1)): 0.209 | composite z-score [7]: 0.353 | composite z-score [8]: 0.349

COc1ccc(O[C@H]2C=C[C@@H](c3ccccc3)O[C@@H]2COC(=O)CCC(C)=NO[C@H](C)c2cn([C@H](CO)Cc3ccccc3)nn2)cc1
composite z-score (Albumin (Bos taurus)): 0.683 and 0.0567 | composite Z-score [1]: 0.0335 (inactive) and 0.232 (inactive) | composite z-score [2]: 0.0886 and -0.295 | composite z-score [3]: -0.318 and -0.0611 | composite z-score [4]: -0.11 and -0.114 | composite z-score [5]: 0.167 and -0.0458 | composite z-score [6]: -0.226 and -0.0278 | composite z-score (Sam68 (KHDRBS1)): 0.492 and -0.005 | composite z-score [7]: 0.0011 and 0.593 | composite z-score [8]: -0.0163 and -0.0252

C=CCN(C(=O)C1N(CCCCCCO)C(=O)C2C(C(=O)O)C3C=CC21O3)C(C)(C)C (stereo not given)
composite z-score (Albumin (Bos taurus)): -0.171 and -1.11 | composite Z-score [1]: 0.148 (inactive) and -0.707 (inactive) | composite z-score [2]: -0.695 and -0.55 | composite z-score [3]: -0.217 and -0.192 | composite z-score [4]: 0.987 and 0.958 | composite z-score [5]: -0.712 and 0.0575 | composite z-score [6]: -0.729 and -0.646 | composite z-score (Sam68 (KHDRBS1)): -1.73 and -0.275 | composite z-score [7]: -4.11 and -4.07 | composite z-score [8]: -0.974 and -2.94

COC(=O)C1=C(C)N(Cc2ccccc2)[C@]23O[C@](C(=O)OC)(C(=O)N2[C@@H]1c1ccccc1)[C@H]1C(=O)N(c2ccccc2)C(=O)[C@H]13
composite z-score (Albumin (Bos taurus)): 0.692 and 0.614 | composite Z-score [1]: -0.119 (inactive) and -0.275 (inactive) | composite z-score [2]: 0.121 and 0.024 | composite z-score [3]: 0.0793 and -0.0321 | composite z-score [4]: 0.306 and 0.428 | composite z-score [5]: 1.05 and -0.39 | composite z-score [6]: 0.294 and 0.526 | composite z-score (Sam68 (KHDRBS1)): 0.682 and 0.308 | composite z-score [7]: 0.223 and 0.523 | composite z-score [8]: 0.838 and 0.0089

C=CCN(C(=O)C1N(CCCCCCO)C(=O)C2C(C(=O)O)C3C=CC21O3)c1ccc(OC)cc1 (stereo not given)
composite z-score (Albumin (Bos taurus)): -0.547 and -1.14 | composite Z-score [1]: -0.344 (inactive) and -0.542 (inactive) | composite z-score [2]: -0.577 and -0.287 | composite z-score [3]: -0.0345 and -0.0148 | composite z-score [4]: 0.981 and 0.391 | composite z-score [5]: 3.24 and 2.93 | composite z-score [6]: 1.44 and 0.066 | composite z-score (Sam68 (KHDRBS1)): -0.931 and -2.13 | composite z-score [7]: -2.65 and -2.43 | composite z-score [8]: -0.941 and -2.04

COC(=O)C1=C(C)N(Cc2ccccc2)C2=C(C(C)=O)[C@H](c3ccccc3)[C@@](O)(C(=O)OC)C(=O)N2[C@@H]1c1ccccc1
composite z-score (Albumin (Bos taurus)): 0.695 and -0.583 | composite Z-score [1]: 0.124 (inactive) and 0.115 (inactive) | composite z-score [2]: -0.0362 and -0.182 | composite z-score [3]: -0.0907 and -0.124 | composite z-score [4]: 0.301 and -0.459 | composite z-score [5]: 0.275 and -0.666 | composite z-score [6]: -0.209 and -0.312 | composite z-score (Sam68 (KHDRBS1)): 1.17 and -1.23 | composite z-score [7]: 0.564 and 0.437 | composite z-score [8]: 0.365 and -0.139

CC(CO)N1C(=O)[C@@H]2C3C(=O)OCCC=C[C@H]3OC23C=CCN(c2ccc(Cl)cc2)C(=O)[C@@H]13 (stereo not given in full)
composite z-score (Albumin (Bos taurus)): -0.999 and 0.734 | composite Z-score [1]: -0.33 (inactive) and 0.551 (inactive) | composite z-score [2]: -0.33 and 0.0749 | composite z-score [3]: -0.0995 and 0.0031 | composite z-score [4]: 0.889 and 0.596 | composite z-score [5]: -0.31 and 0.287 | composite z-score [6]: -0.102 and -0.304 | composite z-score (Sam68 (KHDRBS1)): -0.805 and 0.2 | composite z-score [7]: -1.51 and -0.496 | composite z-score [8]: -0.935 and 0.094

C=CCN(CCCC)C(=O)C(c1cccs1)N(CCOCCO)C(=O)/C=C\C(=O)O (stereo not given)
composite z-score (Albumin (Bos taurus)): -0.717 and 0.789 | composite Z-score [1]: -0.67 (inactive) and -0.0169 (inactive) | composite z-score [2]: -0.362 and -0.189 | composite z-score [3]: -0.14 and -0.115 | composite z-score [4]: 0.916 and 0.734 | composite z-score [5]: 0.0303 and 1.6 | composite z-score [6]: -0.672 and 0.9 | composite z-score (Sam68 (KHDRBS1)): -1.2 and -0.24 | composite z-score [7]: -1.6 and -0.769 | composite z-score [8]: -2.03 and -0.878

CCN1C(=O)[C@H]2[C@H]3[C@H](O)[C@H](O)CC(=NNC(=O)OCc4ccc(OC)cc4)[C@H]3CC[C@H]2C1=O
composite z-score (Albumin (Bos taurus)): 0.878 | composite Z-score [1]: -0.388 (inactive) | composite z-score [2]: 0.0979 | composite z-score [3]: -0.0903 | composite z-score [4]: -0.121 | composite z-score [5]: 0.0203 | composite z-score [6]: 0.5 | composite z-score (Sam68 (KHDRBS1)): -0.0112 | composite z-score [7]: 0.737 | composite z-score [8]: 0.364

CN1C(=O)C2CC=C([C@H]3Oc4ccccc4S(=O)(=O)N4CCC[C@@H]34)CC2C1=O (stereo not given in full)
composite z-score (Albumin (Bos taurus)): -0.75 and -0.505 | composite Z-score [1]: 0.183 (inactive) and -0.213 (inactive) | composite z-score [2]: -0.182 and -0.173 | composite z-score [3]: -0.14 and -0.084 | composite z-score [4]: -0.296 and -0.322 | composite z-score [5]: -0.616 and -0.564 | composite z-score [6]: 0.892 and -0.263 | composite z-score (Sam68 (KHDRBS1)): -1.08 and -1.56 | composite z-score [7]: -0.144 and 0.153 | composite z-score [8]: -0.476 and -1.05

CC(CO)N1C(=O)[C@@H]2C3C(=O)OCCC=C[C@H]3OC23C=CCN(Cc2ccccc2)C(=O)[C@@H]13 (stereo not given in full)
composite z-score (Albumin (Bos taurus)): -0.561 and -0.652 | composite Z-score [1]: 0.0931 (inactive) and -0.171 (inactive) | composite z-score [2]: -0.207 and -0.136 | composite z-score [3]: -0.174 and -0.133 | composite z-score [4]: 0.84 and 0.944 | composite z-score [5]: -0.205 and 0.481 | composite z-score [6]: 0.716 and 0.0818 | composite z-score (Sam68 (KHDRBS1)): -0.0818 and -0.239 | composite z-score [7]: -0.927 and -0.898 | composite z-score [8]: -1.3 and -1.38

Cc1ccc(S(=O)(=O)OC[C@@H]2CN3[C@@H](CC[C@@H](C)[C@@H]3c3ccc(Br)cc3)C(=O)O2)cc1
composite z-score (Albumin (Bos taurus)): 0.278 and 0.51 | composite Z-score [1]: -0.19 (inactive) and 0.177 (inactive) | composite z-score [2]: 0.062 and 0.0051 | composite z-score [3]: -0.124 and -0.0326 | composite z-score [4]: 0.11 and 0.427 | composite z-score [5]: -0.0886 and 0.315 | composite z-score [6]: -0.162 and 0.565 | composite z-score (Sam68 (KHDRBS1)): 0.418 and 0.99 | composite z-score [7]: 0.251 and 0.327 | composite z-score [8]: 0.446 and 0.54
